Bioassay records: PubChem BioAssay, National Center for Advancing Translational Sciences (NCATS)
The list is not random: actives were taken first. Their share in the collection is about 18%.
TDP1 cell CPT: qHTS for Inhibitors of human tyrosyl-DNA phosphodiesterase 1 (TDP1): qHTS in cells in presence of CPT. chicken DT40 Tdp1-/-;hTDP1 cells + 20 nM CPT, ATP luminescence, 48 h. Potency, µM (highest dose often 46.2 µM), without a hit: top-dose activity change, negative = growth inhibition, hits mostly inhibitors. AID 686979, 2013. 420,000 compounds, 12% hits; note: nearly all actives have a fitted effect of over 55% in size
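Chicken DT40 Tdp1-/- cells complemented with human TDP1, 400 cells/well, exposed to compounds plus 20 nM camptothecin for at least 48 h at 37 C; viability read as ATP content by CellTiter-Glo luminescence.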
VDR inhibitor: Inhibitors of the vitamin D receptor (VDR): qHTS | VDR-SRC2-3 peptide fluorescence polarization, 2 h | Potency, µM, without a hit: max response, negative = inhibition, usual class: inhibitors | 400,000 compounds, 0.93% hits
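Signal is fluorescence polarization, reporting how far test compounds block the interaction of VDR with the SRC2-3 coregulator peptide after a 2 h room-temperature incubation.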
PLK1 PBD inh: qHTS for Inhibitors of PLK1-PDB (polo-like kinase 1 - polo-box domain): Primary Screen | 360,000 compounds, 2.8% hits | Plk1 PBD binding of FITC phosphopeptide, fluorescence polarization | Potency, µM, inactives show max response, negative = inhibition, actives largely listed as inhibitors; note: series mostly up to about 57 µM; nearly all actives have a fitted effect of over 65% in size
GCN5L2 inh: qHTS Assay for Inhibitors of GCN5L2; Potency, µM (highest dose often 58.9 µM), inactives show at the top dose activity change, negative = inhibition, actives largely listed as inhibitors; 390,000 compounds, 0.21% hits; GCN5L2 HAT assay, ThioGlo1 CoA-SH fluorescence
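Titration-based screen in which CoA formation is detected via maleimide probe ThioGlo1 (50uM) turning fluorescent on thiol reaction; substrates H3(1-25) 75uM and acetyl-CoA 70uM, GCN5L2 20nM, 20 min incubation at room temperature.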
TDP1 cell noCPT: qHTS for Inhibitors of human tyrosyl-DNA phosphodiesterase 1 (TDP1): qHTS in cells in absence of CPT | 420,000 compounds, 15% hits | DT40 Tdp1-/- hTDP1 cells, no CPT, ATP luminescence, 48 h | Potency, µM (top dose mostly 46.2 µM), inactives show at the top dose activity change, negative = growth inhibition, hits mostly inhibitors; note: nearly all actives have a fitted effect of over 55% in size
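Compound effects on proliferation are scored in DT40 Tdp1-/-;hTDP1 cells in the absence of CPT. ATP levels (CellTiter-Glo luminescence) are recorded after a ≥48 hr, 37 °C incubation.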
TDP1 inh: qHTS Assay for Inhibitors of Tyrosyl-DNA Phosphodiesterase (TDP1). Tyrosyl-DNA phosphodiesterase 1 (Homo sapiens), Q9NUW8. recombinant TDP1, AlphaScreen DNA substrate cleavage. Potency, µM (doses to about 130 µM), for the others: top-dose activity change, negative = inhibition, most hits filed as inhibitors. 350,000 compounds, 0.28% hits. AID 485290, 2010; note: nearly all actives have a fitted effect of over 40% in size
Target sequence (Q9NUW8 whole entry, looked up): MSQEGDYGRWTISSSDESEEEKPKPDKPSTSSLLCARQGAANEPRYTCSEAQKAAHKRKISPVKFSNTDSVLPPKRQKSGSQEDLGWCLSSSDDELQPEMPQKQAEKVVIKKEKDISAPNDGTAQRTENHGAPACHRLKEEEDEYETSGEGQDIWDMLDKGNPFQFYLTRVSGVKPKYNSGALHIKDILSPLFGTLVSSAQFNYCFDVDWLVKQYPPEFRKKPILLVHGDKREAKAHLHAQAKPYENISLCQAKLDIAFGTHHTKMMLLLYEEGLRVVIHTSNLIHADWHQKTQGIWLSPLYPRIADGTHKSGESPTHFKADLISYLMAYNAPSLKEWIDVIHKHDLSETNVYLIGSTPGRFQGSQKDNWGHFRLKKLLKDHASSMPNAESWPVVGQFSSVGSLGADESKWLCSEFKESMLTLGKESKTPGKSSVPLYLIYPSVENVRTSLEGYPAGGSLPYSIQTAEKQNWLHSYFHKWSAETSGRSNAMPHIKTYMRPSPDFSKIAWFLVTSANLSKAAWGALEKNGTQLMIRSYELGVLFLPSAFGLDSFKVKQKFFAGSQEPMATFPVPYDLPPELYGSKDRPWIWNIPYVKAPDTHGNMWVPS
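Recombinant E. coli-expressed Tdp1 (1 nM) preincubated with compound 15 min at RT, then 5'-biotin/3'-phosphotyrosine-FITC DNA substrate (15 nM) added for 5 min. AlphaScreen beads (10 ug/ml) added, 10 min RT; tyrosine-FITC cleavage read as signal loss.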
Starred values were filed as active, the others as inactive; u = inconclusive; x = no result shown; ! = not active in a repeat; [ ] = remark or other dose. Calls come from the whole dose curve; as a rule, active = well fitted curve in the direction sought with a large enough effect; inconclusive = small, poorly fitted or top-dose-only effect, or another doubt; inactive = no such curve, though single readings can be large; an effect the other way counts as inactive or inconclusive. % is set by controls: 0 for no effect and ±100 for the full control effect; potency is the fitted concentration of half-maximal effect.

SMILES	TDP1 cell CPT	VDR inhibitor	PLK1 PBD inh	GCN5L2 inh	TDP1 cell noCPT	TDP1 inh
C=Cc1ccc(S(=O)(=O)O)cc1	2%	5%	x	4%	-12%	x
CC1=C(C(=O)OC2CCCC2)C(c2ccc(C)o2)C2=C(CC(c3cccs3)CC2=O)N1 (stereo unspecified)	u	3%	-7%	-11%	16µM*	5%
Cc1ccccc1Oc1nc2c(C)cccn2c(=O)c1/C=C(\C#N)C(=O)Nc1c(C)n(C)n(-c2ccccc2)c1=O	21µM*	50µM*	-29%	-9%	21µM*	4%
COc1ccc(NC(=O)C[C@H]2C(=O)N(c3ccc(OC)cc3)C[C@@H]2CSC)cc1	-23%	x	-6%	x	u	x
CC(=O)c1ccc(OCc2cccc(C(F)(F)F)c2)cc1O	-1%	8%	1%	-7%	-26%	-5%
COC(=O)[C@@]12C[C@@H](CC(=O)N3CCN(C(=O)c4ccco4)CC3)C(=O)N(Cc3cccc4ccccc34)C1=CCC(C)(C)C2	u	x	-14%	x	18µM*	x
CCOc1ccc(C(=S)NC2CCCCC2)cc1OCC	u	40µM*	6µM*	-16%	4.6µM*	7%
Cc1ccc(Cn2c(N/N=C/c3ccncc3)nc3c2c(=O)n(C)c(=O)n3C)cc1	u	9%	5%	-5%	18µM*	7%
CCOc1cc(OCC)cc(C(=O)N2CCC[C@H]2C(=O)N2CCC[C@H]2C(=O)N[C@@H](C)c2ccccc2)c1	u	x	-3%	x	u	x
COc1ccc(-c2cc(C(F)(F)F)n3nc(C(=O)O)c(Cl)c3n2)cc1OC	16%	-6%	x	-14%	-10%	-1%[12.3 µM]
CN1CCN(Cc2nc3ccccc3c(=O)n2Cc2nc(-c3ccc4ccccc4c3)cs2)CC1	4.6µM*	-3%	u	-8%	2.3µM*	5%
CC(C)(C)c1ccc(Oc2nc3ccccn3c(=O)c2/C=C(\C#N)c2nc3ccccc3s2)cc1	u	u	x	0%	u	6%
CNC(=O)CCSc1ccc(C)cc1	-4%	0%	-2%	-9%	8%	4%[56.1 µM]
O=C(Nc1ccc2c(c1)CCC2)C1CCCN(c2ncccn2)C1 (stereo unspecified)	-16%	-9%	-2%	-3%	u	6%
CCC(=O)Nc1ccc(NC(=O)c2cc3ccccc3o2)c(OC)c1	u	-13%	-13%	-6%	10µM*	x
CCC(C)NCCOc1ccc(C(C)(C)c2ccccc2)cc1 (stereo unspecified)	u	17%	-4%	-1%	16µM*	-3%
COCC(=O)N1CCC(Oc2ccc(C(=O)NC(C)c3nc(C)sc3C)cc2)CC1 (stereo unspecified)	0%	-21%	-22%	2%	8%	3%
Cc1cccc(N2CCN(C(=O)c3ccc4ncsc4c3)CC2)c1C	2.1µM*	11%	u	-6%	5.2µM*	1%
Cc1cc(C)n(-c2nc3ccccc3nc2N2CCN(S(=O)(=O)c3ccc(F)c(C)c3)CC2)n1	23µM*	7%	1%	-2%	u	3%
COc1cccc(-c2noc(Cn3nc(C)c([N+](=O)[O-])c3C)n2)c1	-6%	-28%	19µM*	-12%	-1%	4%
CCOc1cccc(CN(CC)CC2CCCN(CCc3cccc(OC)c3)C2)c1O (stereo unspecified)	u	-10%	-8%	-7%	16µM*	x
CSc1nc(N)nc(SCC(=O)CC(=O)OC(C)C)c1C#N	-5%	0%	-13%	0%	-7%	4%
C[C@@H]1COC(=O)[C@H](Cc2ccc(F)cc2)CC/C=C/C[C@@H](CC(=O)N[C@H](CO)Cc2ccccc2)C(=O)N1	u	-16%	-2%	-3%	u	0%
O=C(CSc1nccn1Cc1ccccc1)Nc1ccccc1	-20%	-6%	-3%	-5%	-25%	6%
CCC(=O)N1CCc2cc(S(=O)(=O)CCC(=O)Nc3ccc(OC(F)(F)F)cc3)ccc21	23µM*	-15%	x	-4%	23µM*	-5%
SMILES	TDP1 cell CPT	VDR inhibitor	PLK1 PBD inh	GCN5L2 inh	TDP1 cell noCPT	TDP1 inh
COCCN1Cc2cccc(C(=O)Nc3ccc(C)cc3C)c2C1=O	-17%	4%	x	-4%	-19%	7%
Cn1cc(-c2nc3cnc(N4CCOCC4)nc3n(C3CC3)c2=O)c2ccccc21	-4%	-11%	x	-5%	-6%	x
O=C(CSc1nnc(-c2ccccc2)n1-c1ccccc1)c1cccs1	u	-2%	-3%	0%	12µM*	-1%
CCOc1ccccc1C(=O)N(Cc1cc(OC)c(OC)c(OC)c1)C1CCS(=O)(=O)C1 (stereo unspecified)	-16%	1%	x	-1%	0%	4%
OC1CCCN(c2c3c(nc4cc(-c5cccc(Cl)c5)nn24)CCC3)C1 (stereo unspecified)	18µM*	-24%	-12%	-6%	u	-2%
O=C(CCSCc1ccccc1F)N1CCN(c2ccc(F)cc2)CC1	u	5%	x	-4%	26µM*	3%
COc1cccc(Nc2nc(-c3ccccc3O)nc3ccccc23)c1	u	7%	-7%	-8%	u	x
Cc1cc(C)c(NC(=O)CSc2nc(=O)n(Cc3ccncc3)c3c2CCC3)c(C)c1	9%	3%	x	-3%	5%	-3%
COC(CC(=O)NNC(=S)Nc1ccc(Cl)cc1)OC	18µM*	4%	-15%	-5%	18µM*	3%
CC(=O)c1ccc(NC(=O)CSc2nnc3c(n2)[nH]c2ccccc23)cc1	u	-8%	x	-16%	16µM*	-2%
CCOC(=O)/C=c1\s/c(=C\c2ccc(C(F)(F)F)cc2)c(=O)n1CC(=O)NCc1ccco1	u	5%	-3%	0%	u	5%
OCCC1CN(Cc2nc3ccccc3s2)CCN1CCc1ccccc1 (stereo unspecified)	u	u	-24%	-8%	26µM*	0%
CCCOC(=O)CSc1nnc(-c2ccccc2)o1	x	9%	x	0%	x	-2%
CC(=O)C1=CN(Cc2ccccc2)CCC1=O	-1%	-17%	-6%	x	-8%	x
